This passage reports growth results from PubChem BioAssay (NCI).

About 83,000 compounds went through this panel and 20% of them were active in at least one assay; those are over-represented in the sample as a whole.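 96-well plates, one dose, 48 hours. Percent growth reported; active if below 10.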 Unmarked numbers belong to inactive results. Active and inactive are the calls of the source.

The subject of the assay is OVCAR-4 ovarian. As to the kind of experiment: NCI-60 one-dose screen, 48 h (100 = growth as untreated, 0 = no growth, -100 = all killed). Particulars: 10 µM unless noted.
Consider `CCN(CC)CCN1C(=O)c2cccc3c(/C=C/CN4C(=O)c5cccc6cccc(c56)C4=O)ccc(c23)C1=O`, for which the growth was 102%.
With `CCN1CCN(C(=O)[C@]23CC[C@@H](C)[C@H](C)[C@@H]2C2=CC[C@@H]4[C@@]5(C)C/C(=C/c6cccnc6)C(=O)C(C)(C)[C@@H]5CC[C@@]4(C)[C@]2(C)CC3)CC1`, the growth is 26.7%.
As for `COc1ccc(C2CC(c3cc(OC)c(OC)c(OC)c3)=NO2)cc1OCCCCOc1cc2c(cc1OC)C(=O)N1CCC[C@H]1C=N2` (stereo partly specified), the growth was 13.8%.
In the case of `Cn1c(=O)c2[nH]c(SCC(=O)Nc3ccc(C(=O)/C=C/c4ccccc4Cl)cc3)nc2n(C)c1=O`, the growth was 88.3%.
As for `CC1(C)N=C(N)N=C(N)N1c1cccc(CCc2ccccc2)c1`, the growth was 72.1%.
For `O=C1c2ccccc2C(=O)c2c1c(C(=O)NCc1ccccc1)c1ccccn21`, the growth was 105%.
`CC1C(/C=N/NC(N)=S)C(C#N)(C#N)C1(C#N)C#N` (stereo unspecified): the growth is 103%.
Take `NS(=O)(=O)c1ccc(-c2cc(-c3nnc(SCC(=O)Nc4ccc(C(=O)/C=C/c5ccc(Cl)cc5)cc4)n3-c3ccccc3)c3ccccc3n2)cc1`: the growth was 105%.
The result for `CC1(C)CC[C@]2(C(=O)N[C@H](CO)Cc3ccccc3)CC[C@]3(C)C(=CC[C@@H]4[C@@]5(C)CCCNC(C)(C)[C@@H]5CC[C@]43C)[C@@H]2C1` reads 87.7%.
As to `CCCCNc1cc(-c2cn[nH]c2-c2cc(C)cc(OC)c2)nc(-c2cccnc2)n1`, the growth is 73.8%.
The result for `C/C(=N\O)[C@@H]1CC[C@]2(CO)CC[C@]3(C)[C@H](CC[C@@H]4[C@@]5(C)CCCNC(C)(C)[C@@H]5CC[C@]43C)[C@@H]12` reads 77.2%; that for `CN(C)CCCC1(c2ccc(F)cc2)OCc2cc(-c3cc4ccccc4s3)ccc21` (stereo unspecified), 16.8%.
As to `C=C(C)[C@@H]1CCC[C@]2(C(=O)O)CC[C@]3(C)[C@@H](CC[C@@H]4[C@@]5(C)C/C(=C/c6ccncc6)C(=O)C(C)(C)[C@@H]5CC[C@]43C)[C@@H]12`, the growth is 28.4%.
For `C=Cc1cnc(Nc2ccc(OC)cc2)nc1NCCCNC(=O)C1CCC1`, the growth was 46.4%.
With `Cc1ccc(CNc2ccc3nc(CCC(C)C)[nH]c3c2)cc1`, the growth is 85.1%.
In the case of `O=c1ccc(=O)n(-c2nc(-c3ccc([N+](=O)[O-])cc3)cs2)[nH]1` it was 101%; in that of `CC(=O)OC(c1ccccc1)C1CCOC1=O` (stereo unspecified), 88.3%.
As to `Cc1ccc(-c2csc(N(C(=O)N3CCN(c4cc5c(cc4F)c(=O)c(C(=O)O)cn5C4CC4)CC3)c3ccccc3)n2)cc1`, the growth is 28.4%.
In the case of `CCN1CCN(CC(=O)Nc2nc3ccc(NCc4ccc(F)cc4)cc3s2)CC1` it was 84%; in that of `CCOC(=O)c1c(C)nc2c(c1N)CC(=O)N2Cc1ccc(OC)cc1`, 7.06% (active).
Turning to `CCNC(=O)Oc1ccc(/C(=C(/C)Cc2ccc(OC)cc2)c2ccc(OCCN3CCCCC3)cc2)cc1`, the growth is 75.1%.
The result for `C=C(C)[C@@H]1CCC[C@]2(C(=O)N3CCN(C)CC3)CC[C@]3(C)[C@@H](CC[C@@H]4[C@@]5(C)CC/C(=N\NC(=O)c6ccncc6)C(C)(C)[C@@H]5CC[C@]43C)[C@@H]12` reads 91.5%; that for `CCCCCCCCCCCCCOC(=O)c1c(C)[nH]c(/C=C2\N=C(c3ccc[nH]3)C=C2OC)c1C`, 55.8%.
On to `COc1cccc(/C=C/C(=O)c2cccc(Nc3nc(Nc4ccccc4)nc(Nc4ccccc4)n3)c2)c1`, for which the growth is 84.1%.
In the case of `O=C(C1CCCCC1)[C@@H]1[C@]2(C(=O)NC3CCCCC32)[C@@H]2CCCN2[C@@]12C(=O)NC1CCC(Cl)CC12` (stereo partly specified) it was -79.6% [100 µM] (active); in that of `N#C/C(=C\c1ccc(-c2cccc(C(F)(F)F)c2)o1)c1ccccc1`, 79%.
As for `COc1cc(C(=O)n2nc(N3CCOCC3)c3cc(-n4cccc4)ccc32)cc(OC)c1OC`, the growth is 68.5%.
In the case of `COC(=O)c1c2c(c(C)[n+]([O-])c1C)C(=O)C(NCc1ccc(OC)cc1)=CC2=O` it was -39.2% (active); in that of `CC1=C(CCC(C)NCc2ccc(OCCCN3CCCCC3)cc2)C(C)(C)CCC1` (stereo unspecified), -4.46% (active).
In the case of `CN1CCN(CCCOc2cccc3nc(Nc4ccc(F)c(F)c4)ccc23)CC1` it was 39.3%; in that of `CC1(C)CC[C@]23CC[C@]4(C)[C@H](CC[C@@H]5[C@@]6(C)C/C(=C/c7ccncc7)C(=O)C(C)(C)[C@@H]6CC[C@]54C)[C@H]2[C@H]1OC3`, 92.2%.
